Results taken from PubChem BioAssay (NCATS).
Inconclusive results are not listed. Where a call stands in place of a potency, no number is given. Activity calls are given as the source filed them. Unless noted, the call rests on the fitted dose curve; in most records, active means well fitted curve in the direction sought with a large enough effect; inconclusive means small, poorly fitted or top-dose-only effect, or another doubt; inactive means no such curve, though single readings can be large; an effect the other way counts as inactive or inconclusive.

What was measured:
[1] = target: Glutaminase kidney isoform, mitochondrial (Homo sapiens) (UniProt O94925); test: qHTS for Inhibitors of Glutaminase (GLS): LOPAC Validation (AID 624146); further: nearly all actives have a fitted effect of over 60% in size; further: potency means the concentration at half of the fitted maximal effect
Chain of Glutaminase kidney isoform, mitochondrial (Homo sapiens) (O94925 whole entry, looked up, canonical isoform): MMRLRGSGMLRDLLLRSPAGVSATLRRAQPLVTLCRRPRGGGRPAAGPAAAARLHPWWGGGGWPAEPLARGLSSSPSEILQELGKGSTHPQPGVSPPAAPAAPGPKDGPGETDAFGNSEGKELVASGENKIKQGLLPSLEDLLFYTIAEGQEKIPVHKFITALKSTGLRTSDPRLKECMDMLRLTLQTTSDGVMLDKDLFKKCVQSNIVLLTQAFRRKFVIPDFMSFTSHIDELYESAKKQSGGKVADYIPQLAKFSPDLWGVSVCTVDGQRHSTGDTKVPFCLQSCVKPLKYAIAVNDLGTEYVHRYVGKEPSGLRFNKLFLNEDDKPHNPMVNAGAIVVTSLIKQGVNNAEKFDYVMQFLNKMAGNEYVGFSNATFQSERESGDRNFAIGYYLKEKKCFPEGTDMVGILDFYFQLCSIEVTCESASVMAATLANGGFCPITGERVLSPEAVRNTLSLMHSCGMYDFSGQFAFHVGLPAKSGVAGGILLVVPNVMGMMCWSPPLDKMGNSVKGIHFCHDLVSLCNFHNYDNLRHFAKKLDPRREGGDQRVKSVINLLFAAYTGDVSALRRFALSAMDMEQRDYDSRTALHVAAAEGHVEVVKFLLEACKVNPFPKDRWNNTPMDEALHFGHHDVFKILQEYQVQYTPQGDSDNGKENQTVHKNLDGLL
How it was run: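 Enzyme dispensed in phosphate buffer (45 mM, pH 8.2, 0.02% Tween-20), compounds pinned in, then 1 mM L-glutamine solution and the glutamate oxidase–HRP–Amplex Red mix added; fluorescence read immediately and again after 30 min at room temperature.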

[2] = qHTS of Trypanosoma Brucei Inhibitors: LOPAC Validation (AID 624147)
How it was run: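 Glycolytic pyruvate kinase of T. brucei was incubated with substrate, test compound and 130 uM ADP for 45 minutes at room temperature. Luminescent Kinase-Glo Plus signal was measured after 10 minutes.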

[3] = target: Glucagon-like peptide 1 receptor (Homo sapiens) (UniProt P43220); test: qHTS of GLP-1 Receptor Agonists: LOPAC Validation (AID 624148);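 further: higher luminescence signal means agonism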
Chain of Glucagon-like peptide 1 receptor (Homo sapiens) (P43220 whole entry, looked up): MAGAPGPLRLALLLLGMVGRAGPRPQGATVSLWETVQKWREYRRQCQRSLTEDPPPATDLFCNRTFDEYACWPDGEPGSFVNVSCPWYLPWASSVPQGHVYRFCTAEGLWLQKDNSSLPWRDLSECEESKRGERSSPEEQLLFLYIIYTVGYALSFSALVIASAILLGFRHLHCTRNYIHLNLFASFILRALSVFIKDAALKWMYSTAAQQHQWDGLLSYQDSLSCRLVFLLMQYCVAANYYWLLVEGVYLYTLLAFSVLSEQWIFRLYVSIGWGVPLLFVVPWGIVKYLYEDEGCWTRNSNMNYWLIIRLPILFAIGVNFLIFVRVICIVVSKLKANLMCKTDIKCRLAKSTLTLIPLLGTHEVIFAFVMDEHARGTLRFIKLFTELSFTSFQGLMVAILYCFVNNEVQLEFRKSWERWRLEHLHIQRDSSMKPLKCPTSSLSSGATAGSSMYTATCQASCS
How it was run: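 HEK293 cells stably co-expressing a cAMP-responsive luciferase reporter and a hypersensitive GLP-1R were plated 12 h at 37 °C and exposed to compounds for 4-6 hr at 37 °C, 5% CO2. Luminescence was read 12 min after adding detection reagent.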

[4] = qHTS of Nrf2 Activators: LOPAC Validation (AID 624149)
How it was run: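 AREc32 cells carrying an ARE-driven firefly luciferase were grown overnight in OPTI-MEM with 5% FBS, then exposed to compounds for 24 hr at 37 deg C. Luciferase signal was read after 30 min with Steady-Glo at RT.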

[5] = S16 Schwann cell PMP22 intronic element beta-lactamase assay (AID 624044; calls by dose curve; further: nearly all actives have a fitted effect of over 15% in size)
How it was run: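 Rat S16 Schwann cells with beta-Lac driven by a PMP22 intronic element, compound-treated 24 h at 37 °C. LiveBLAzer FRET B/G read: 460 nm normalized to potassium clavulanate vs DMSO; 535 nm FRET as viability; concentration-effect curves classified.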

[6] = HTS Assay for Allosteric Antagonists of the Human D2 Dopamine Receptor: Hit Validation in HTRF (AID 624455);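 further: stable D1 dopamine receptor cell line scored for blocking the D1 response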
How it was run: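 Hits were examined in an HTRF assay using cells stably expressing the D1 dopamine receptor, scoring inhibition of the D1-mediated response. The preceding primary screen tracked calcium flux after an EC80 dopamine addition in force-coupled, inducible Hek293 Trex D2 cells.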

C[N+]1(C)CCC(OC(=O)C(c2ccccc2)c2ccccc2)CC1
Potency [1]: inactive
Potency [2]: inactive
outcome [3]: inactive
outcome [4]: inactive

CC(N)C(=O)OC(C)(C)Cc1ccc(Cl)cc1 (stereo not given)
Potency [5]: inactive
Potency [1]: inactive
Potency [2]: inactive
outcome [3]: inactive
outcome [4]: inactive
Potency [6]: inactive

NC(N)=NC(=O)c1nc(Cl)c(N2CCCCCC2)nc1N
Potency [1]: inactive
Potency [2]: inactive
outcome [3]: inactive
outcome [4]: inactive

CN1[C@@H](CC(=O)c2ccccc2)CCC[C@H]1C[C@H](O)c1ccccc1
Potency [5]: inactive
Potency [1]: inactive
Potency [2]: inactive
outcome [3]: inactive
outcome [4]: inactive
Potency [6]: inactive

O=S(=O)(c1cccc2c(I)cccc12)N1CCCNCC1
Potency [1]: inactive
Potency [2]: inactive
outcome [3]: inactive
outcome [4]: inactive

O=C1NC(=O)/C(=C/c2ccc3nccnc3c2)S1
Potency [1]: inactive
Potency [2]: inactive
outcome [3]: inactive
outcome [4]: inactive

CN(C)c1ccc(/C=C2\C(=O)Nc3ccccc32)cc1
Potency [1]: inactive
Potency [2]: inactive
outcome [3]: inactive
outcome [4]: inactive

C=CC(=O)c1ccc(CCCCCC)cc1
Potency [1]: inactive
Potency [2]: inactive
outcome [3]: inactive
outcome [4]: inactive

CCCCCCCCCCCCCCCCCC(=O)OC(CC(=O)O)C[N+](C)(C)C (stereo not given)
Potency [1]: inactive
Potency [2]: inactive
outcome [3]: inactive
outcome [4]: inactive

CN(C)CCCO[C@@H]1[C@H]2OC(C)(C)O[C@H]2O[C@@H]1[C@H](O)CO
Potency [1]: inactive
Potency [2]: inactive
outcome [3]: inactive
outcome [4]: inactive

CNC(=O)[C@H]1O[C@@H](n2cnc3c(NCc4ccc(N)cc4)ncnc32)[C@H](O)[C@@H]1O
Potency [1]: inactive
Potency [2]: inactive
outcome [3]: inactive
outcome [4]: inactive

O=C(CCCCCN1CCN(c2ccccc2-c2ccccc2)CC1)NC1CCCc2ccccc21 (stereo not given)
Potency [1]: inactive
Potency [2]: inactive
outcome [3]: inactive
outcome [4]: inactive

NS(=O)(=O)C#Cc1ccccc1
Potency [1]: inactive
Potency [2]: inactive
outcome [3]: inactive
outcome [4]: inactive

O=C(c1ccc(Cl)cc1)N1CCN(c2ccc([N+](=O)[O-])c3ncccc23)CC1
Potency [1]: inactive
Potency [2]: inactive
outcome [3]: inactive
outcome [4]: inactive

N[C@@H](CC(=O)O)C(=O)O
Potency [1]: inactive
Potency [2]: inactive
outcome [3]: inactive
outcome [4]: inactive

C#C[C@]1(O)CC[C@H]2[C@@H]3CCC4=Cc5oncc5CC4(C)[C@H]3CCC21C (stereo not given in full)
Potency [1]: inactive
Potency [2]: inactive
outcome [3]: inactive
outcome [4]: inactive

C=CC(C)=C[C@@]1(C)SC(=O)C(C)=C1O
Potency [1]: inactive
Potency [2]: inactive
outcome [3]: inactive
outcome [4]: inactive

C[C@@H](CN1CCC(Cc2ccccc2)CC1)[C@@H](O)c1ccc(O)cc1
Potency [1]: inactive
Potency [2]: inactive
outcome [3]: inactive
outcome [4]: inactive

CCCn1c(=O)c2[nH]c(-c3ccc(OCC(=O)NCCN)cc3)nc2n(CCC)c1=O
Potency [1]: inactive
Potency [2]: inactive
outcome [3]: inactive
outcome [4]: inactive

O=C(O)[C@@H]1C[C@@H](C(=O)O)N1
Potency [1]: inactive
Potency [2]: inactive
outcome [3]: inactive
outcome [4]: inactive

CCCCCC(O)c1cccc(OCc2ccc3ccccc3n2)c1 (stereo not given)
Potency [1]: inactive
Potency [2]: inactive
outcome [3]: inactive
outcome [4]: inactive

CO/N=C(\C(=O)N[C@@H]1C(=O)N2C(C(=O)O)=C(COC(C)=O)CS[C@H]12)c1csc(N)n1
Potency [1]: inactive
Potency [2]: inactive
outcome [3]: inactive
outcome [4]: inactive

Brc1c(Br)c(Br)c2n[nH]nc2c1Br
Potency [1]: inactive
Potency [2]: inactive
outcome [3]: inactive
outcome [4]: inactive

CC(C)(C=O)Cc1cc(C(C)(C)C)c(O)c(C(C)(C)C)c1
Potency [1]: 2.51 µM (active)
Potency [2]: inactive
outcome [3]: inactive
outcome [4]: inactive

CCCCCCCCCCCCCCCC(=O)OC(CC(=O)O)C[N+](C)(C)C (stereo not given)
Potency [1]: inactive
Potency [2]: inactive
outcome [3]: inactive
outcome [4]: inactive

CN(C)c1nc2c(Br)c(Br)c(Br)c(Br)c2[nH]1
Potency [1]: inactive
Potency [2]: inactive
outcome [3]: inactive
outcome [4]: inactive

O=C(O)/C=C/C(O)c1ccc(Cl)cc1 (stereo not given)
Potency [5]: inactive
Potency [1]: inactive
Potency [2]: inactive
outcome [3]: inactive
outcome [4]: inactive
Potency [6]: inactive

Oc1ccccc1O
Potency [1]: 2 µM (active)
Potency [2]: inactive
outcome [3]: inactive

CN1C2CCC1CC(OC(=O)C(O)c1ccccc1)C2 (stereo not given)
Potency [1]: inactive
Potency [2]: inactive
outcome [3]: inactive
outcome [4]: inactive

CCCCCCCCCCCCCCCC(=O)NCC(COP(=O)([O-])OCC[N+](C)(C)C)OCC (stereo not given)
Potency [1]: inactive
Potency [2]: inactive
outcome [3]: inactive
outcome [4]: inactive

CC[C@@H](C)[C@H]1O[C@]2(CC[C@H]1C)C[C@@H]1C[C@@H](CC=C(C)[C@@H](O[C@H]3C[C@H](OC)[C@@H](O[C@H]4C[C@H](OC)[C@@H](O)[C@H](C)O4)[C@H](C)O3)[C@@H](C)C=CC=C3CO[C@@H]4[C@H](O)C(C)=C[C@@H](C(=O)O1)[C@]34O)O2
Potency [1]: inactive
Potency [2]: inactive
outcome [3]: inactive
outcome [4]: inactive

Cc1ccccc1CNc1ncnc2c1ncn2C1OC(CO)C(O)C1O (stereo not given)
Potency [5]: inactive
Potency [1]: inactive
Potency [2]: inactive
outcome [3]: inactive
outcome [4]: inactive
Potency [6]: inactive
